Each structure is given as a SMILES string. About 79,000 compounds went through this panel and 15% of them were active in at least one assay; those are over-represented in the sample as a whole. Values without a mark were called inactive. Calls of active or inactive are those of the source. Rule as the data show it: active = growth inhibition above about 70%; inactive = the rest.

Experiment [1] in a line: NCI Yeast Anticancer Drug Screen. Data for the rad50 strain (AID 155).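 Also: 0% = growth of vehicle-only cultures of the same strain.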 Particulars: S. cerevisiae rad50 strain growth inhibition; at 50.0 µM; hits give high values. The method, boiled down: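 Inhibition values express reduced yeast growth in compound-treated cultures relative to vehicle-treated controls.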
A short description of experiment [2]: NCI Yeast Anticancer Drug Screen. Data for the sgs1 mgt1 strain (AID 161).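 Also: 0% = growth of cultures given vehicle only.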 To be noted: S. cerevisiae sgs1 mgt1 strain, at 50.0 µM, hits give high values. The method, boiled down: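 This yeast growth screen uses a strain with defined DNA-repair lesions; compound-treated growth is compared with vehicle-treated growth.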
Experiment [3] in a line: NCI Yeast Anticancer Drug Screen. Data for the cln2 rad14 strain (AID 165).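 Also: 0% = growth equal to vehicle treated cultures.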 To be noted: S. cerevisiae cln2 rad14 strain, at 50.0 µM, hits give high values. The method, boiled down:
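Growth inhibition, relative to vehicle-treated controls, is the read-out. The test organism is a yeast strain with defined genetic alterations, cln2 rad14.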

Experiment [4] in a line: NCI Yeast Anticancer Drug Screen. Data for the mec2-1 strain (AID 157). Particulars: S. cerevisiae mec2-1 strain, at 50.0 µM, hits give high values. The method, boiled down:
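Growth inhibition is read against vehicle-treated controls after compound exposure of the mec2-1 yeast strain, which is defective in DNA damage repair or cell cycle control.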

The nature of experiment [5]: NCI Yeast Anticancer Drug Screen. Data for the bub3 strain (AID 167). To be noted: S. cerevisiae bub3 mutant strain, at 50.0 µM, hits give high values. The procedure, abridged:
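Steps: expose the mutant yeast strain to compound; grow alongside vehicle-treated cultures; measure growth; express inhibition against the vehicle cultures.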

Experiment [6] in a line: NCI Yeast Anticancer Drug Screen. Data for the mlh1 rad18 strain (AID 175). To be noted: S. cerevisiae mlh1 rad18 strain growth inhibition; at 50.0 µM; hits give high values. The procedure, abridged:
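Cells of a genetically altered yeast strain, deficient in DNA damage repair, were treated with compound. Their growth was then compared with that of vehicle-treated cultures to give inhibition.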

Consider `Cc1[nH]nc(C(N)=O)c1[N+](=O)[O-]`, for which the growth inhibition in experiment [1] is -0.75%; in experiment [2], 20.2%; in experiment [3], -36.8%.
With `N#C/C(=C\c1ccc2c(c1)OCO2)c1ccccc1`, the growth inhibition in experiment [1] is 10.4%; in experiment [4], -0.7%; in experiment [3], 10.2%; in experiment [5] it was 1.95%; in experiment [6], 24.1%.
Consider `Cc1cc2nc(C)c(C)nc2cc1C`, for which the growth inhibition is -20.5% in experiment [1], -37.9% in experiment [4], -25.7% in experiment [5] and -20.4% in experiment [6].
`C=CCC(OC(C)=O)c1ccc(OC)c(OC)c1` (configuration not stated): the growth inhibition in experiment [1] was 11.3%; in experiment [4], 1.35%; in experiment [2], 14.7%; in experiment [5] it was 8.7%; in experiment [6] it was 9.5%.
As for `CC(=O)C1C(=O)C(=O)N(c2ccc(Cl)c(Cl)c2)C1=O` (configuration not stated), the growth inhibition in experiment [1] was -22.1%; in experiment [4], -21%; in experiment [3], -14.4%; in experiment [5], -9.5%; in experiment [6], -24.9%.
For `CCCC(=O)c1cccs1`, the growth inhibition in experiment [1] was 3.25%; in experiment [4], 9.85%; in experiment [3], -11.3%; in experiment [6], 11.9%.
With `CCOc1ccncc1[N+](=O)[O-]`, the growth inhibition was 5.5% in experiment [1]; 13.1% in experiment [4]; -7% in experiment [3]; 10.1% in experiment [5]; 5% in experiment [6].
For `Cc1ccc(C2CCCCC2)cc1Br`, in that order: 5.7%, 4.25%, 3.15%, 9.45% and 28.3%.
For the molecule `c1ccc(Oc2c3ccccc3nc3ccccc23)cc1`, the growth inhibition in experiment [1] is 2.75%; in experiment [4] it was -18.4%; in experiment [5], -5.7%; in experiment [6], 87.9% (active).
Take `Cc1nc(C)c(C(=O)O)cc1C(=O)O`: the growth inhibition in experiment [1] was -8.9%; in experiment [4], -17.8%; in experiment [3], 2.85%; in experiment [5], 21.4%.
As to `CCCCCCCCCCCCCCCCCCSC(=N)N`, the growth inhibition is 45.9% in experiment [1], -16.7% in experiment [4], -116% in experiment [3] and 27.9% in experiment [6].
As to `c1ccc2c(NCCCN3CCN(CCCNc4c5ccccc5nc5ccccc45)CC3)c3ccccc3nc2c1`, the growth inhibition was 23.9% in experiment [1]; 4.6% in experiment [4]; -0.25% in experiment [3]; 22.2% in experiment [5]; 14.9% in experiment [6].
Consider `COC1OC(COC(C)=O)C(OC(C)=O)C(OC(C)=O)C1OC(C)=O` (configuration not stated), for which the growth inhibition in experiment [1] was 10.7%; in experiment [4] it was 3.05%; in experiment [3], -28.6%; in experiment [5], 2.05%; in experiment [6], 13.2%.
As to `CC(C)C1CCC(C)C(O)C1` (configuration not stated), the growth inhibition in experiment [1] is 26.7%; in experiment [4] it was 6.35%; in experiment [3], 8.9%; in experiment [5], -0.55%.
Turning to `O=C(OCc1ccccc1)n1nnc2ccccc21`, the growth inhibition in experiment [1] is 27.8%; in experiment [4] it was -4.05%; in experiment [3] it was -17.2%; in experiment [5], 19.2%; in experiment [6], 2.45%.
Turning to `CC(C)N1CC(=O)N2CSCC2C1=O` (configuration not stated), the growth inhibition in experiment [1] was 14.1%; in experiment [4], 8.3%; in experiment [3], -6.85%; in experiment [6] it was 3.25%.
Take `O=C(O)Cc1ccccn1`: the growth inhibition in experiment [1] is -29.4%; in experiment [4] it was -49.1%; in experiment [3] it was 14.1%; in experiment [5], -28.8%; in experiment [6], -2.25%.
For `Nc1ccn(C2OC(CO)C(O)C2F)c(=O)n1` (configuration not stated), in that order: 12.4%, 0.45%, 10.7%, -0.1% and -6.95%.
With `CCCCN(C=S)CCCC`, the growth inhibition in experiment [1] was 9.65%; in experiment [2], -5.7%; in experiment [3], 13.7%; in experiment [5], -2.2%; in experiment [6], 10.7%.
Regarding `O=C1C=C(c2ccccc2)C(O)(c2ccccc2)C1` (configuration not stated), the growth inhibition in experiment [1] is 15.1%; in experiment [4], 6.85%; in experiment [3] it was 5.1%; in experiment [5] it was 11.4%.
With `COC(=O)c1ccc([N+](=O)[O-])c(C)c1`, the growth inhibition in experiment [1] is -33.2%; in experiment [4], -30.9%; in experiment [3] it was -9.9%; in experiment [5], -25.1%; in experiment [6], -27.6%.
For `COc1cc(OC)c2cc(C(=O)c3ccc(C#N)cc3)c(=O)oc2c1`, the growth inhibition in experiment [1] is 17%; in experiment [4] it was -12.1%; in experiment [3], 31%; in experiment [5], 35.1%.
As to `OC1Cc2ccccc2C1`, the growth inhibition in experiment [1] is -32.5%; in experiment [4] it was -26.4%; in experiment [3], -31.8%; in experiment [6] it was -18.6%.
Take `OCCc1ccc(Cl)cc1`: the growth inhibition in experiment [1] was 10.8%; in experiment [4], 8.15%; in experiment [3] it was 15.3%; in experiment [5], -1.3%; in experiment [6], 7.9%.
For the molecule `CC(CC(CCC(=O)O)(c1ccccc1)c1ccccc1)N(C)C` (configuration not stated), the growth inhibition in experiment [1] is 19.6%; in experiment [3], -0.1%; in experiment [5], 7.95%; in experiment [6] it was 13.4%.
`COC1OC(C(O)C(O)CO)C(O)C(O)C1O` (configuration not stated): the growth inhibition in experiment [1] was 14.3%; in experiment [2], 11.8%; in experiment [3], -55.7%; in experiment [5] it was -3.65%; in experiment [6] it was 11.7%.
Regarding `Cc1c(-c2ccc(C3CCCCC3)cc2)nc2ccc(F)cc2c1C(=O)O`, the growth inhibition in experiment [1] is 15.3%; in experiment [2] it was 12.3%; in experiment [3], 5.3%; in experiment [5], 1.8%; in experiment [6], -15.2%.
